Mtb FBA inh – inhibits M. tuberculosis FBA enzyme; actives 2.3% (n = 360,000); inhibition, % at 1 µM; P9WQA3; purified M. tuberculosis FBA, fluorescence read-out; in the data active = inhibition above about 27%
Target sequence (P9WQA3 whole entry, looked up): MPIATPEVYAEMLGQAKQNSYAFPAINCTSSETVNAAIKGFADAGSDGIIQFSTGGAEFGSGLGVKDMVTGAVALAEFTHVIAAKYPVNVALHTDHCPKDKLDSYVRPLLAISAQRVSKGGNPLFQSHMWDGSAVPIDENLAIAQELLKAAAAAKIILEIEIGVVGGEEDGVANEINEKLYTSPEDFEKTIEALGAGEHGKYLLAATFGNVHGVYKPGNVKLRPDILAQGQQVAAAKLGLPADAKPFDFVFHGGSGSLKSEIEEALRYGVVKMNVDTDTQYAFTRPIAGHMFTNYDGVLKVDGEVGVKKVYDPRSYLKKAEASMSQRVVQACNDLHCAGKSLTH
CCHFV vOTU inh – CCHFV vOTU protease inhibition; Pep-AMC fluorescence; inhibition, % at 11.5 µM; actives 0.55% (n = 370,000)
MazEF act – MazEF (E. coli) toxin RNase activation; P0AE70; FAM/BHQ RNA-DNA oligo cleavage fluorescence, 5 h; activation, % at 20 µM; actives 0.32% (n = 350,000); AID 504720; in the data active = activation above about 50%
Target sequence (P0AE70 whole entry, looked up): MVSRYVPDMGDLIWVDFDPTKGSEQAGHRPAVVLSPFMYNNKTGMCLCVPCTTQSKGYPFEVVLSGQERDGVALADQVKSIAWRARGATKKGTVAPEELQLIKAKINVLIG
GDH-TPI counter – GDH-TPI coupled enzyme inhibition counter-screen | GDH-TPI coupled enzyme counterscreen, NADH absorbance | inhibition, % at 4.8 µM | actives 1.2% (n = 360,000) | AID 588335
Mtb betalactam – beta-lactam sensitization of Mtb H37Rv; actives 0.27% (n = 330,000); AID 434955; M. tuberculosis H37Rv growth with meropenem, percent inhibition; inhibition, % at 25 µM; call rule not given here;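 note: growth measured after seven days incubation then overnight dye step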
Each line names hits and unclear results; the compound was inactive in the other large screens; ! = not active in a repeat. A selection: hits, their analogues and other compounds. The true share with any hit is near 4%. Cut-off read from the data, not from the text of the source, unless noted: active = inhibition above about 30%; inactive = the rest.

COc1ccc(C2/C(=C(/O)c3ccccc3)C(=O)C(=O)N2c2ccccn2)c(OC)c1 (stereo not given)	GDH-TPI counter 30.6
O=C1CCCC2=C1C(c1ccc3c(c1)OCO3)c1c([nH]n(-c3ccccc3)c1=O)N2 (stereo not given)	GDH-TPI counter 37
COc1cccc(C2/C(=C(\O)c3ccc4c(c3)OCCO4)C(=O)C(=O)N2Cc2cccnc2)c1 (stereo not given)	GDH-TPI counter 32
O=C(CSc1nnc(-c2ccc(Cl)cc2)n1-c1ccccc1)Nc1ccc2c(c1)OCCO2	none (no result: Mtb FBA inh, MazEF act, GDH-TPI counter, Mtb betalactam)
O=[N+]([O-])c1c(Nc2ccccc2O)cc(N2CCOCC2)c2nonc12	GDH-TPI counter 32
CC(=O)Nc1cc(OC(C)=O)c2nonc2c1OC(C)=O	CCHFV vOTU inh 100.7
O=C(CCCC(=O)NCC1CCCO1)NCC1CCCO1 (stereo not given)	none
COc1cc2ccccc2cc1C(=O)Nc1ccccc1N1CCCC1	Mtb FBA inh active
C=CCN1C(=O)[C@@H](CC(=O)NCc2cccs2)[C@]2(C(=O)OC)CCCCC=C12	none (no result: Mtb FBA inh, MazEF act, GDH-TPI counter, Mtb betalactam)
Cc1cc(C(=O)CCC(=O)NC(C)c2ccc(S(N)(=O)=O)cc2)c(C)s1 (stereo not given)	none
COC(=O)c1c(NC(=O)c2nc3ccccc3s2)sc2c1CC(C)(C)NC2(C)C	MazEF act 53
COC(=O)C[C@@H]1CC[C@@H]2[C@H](COc3ccc(NC(=O)Nc4c(C)noc4C)cc3C(=O)N2C)O1	none (no result: Mtb FBA inh, MazEF act, GDH-TPI counter, Mtb betalactam)
N#Cc1ccc(OC[C@@H](O)CN2CCC(C(O)(c3ccccc3)c3ccccc3)CC2)cc1F	none (no result: Mtb FBA inh, MazEF act, GDH-TPI counter, Mtb betalactam)
O=C(Nc1nnc(-c2ccc(Cl)cc2)o1)c1cccc(N2C(=O)CCC2=O)c1	none
Cc1nc2c3ccccc3nc(NNC(=O)CCC(=O)NCCN3CCN(c4ccccc4)CC3)n2n1	none
COCc1cc(C)n(CC(=O)Nc2cccc(C)c2)c(=O)c1C#N	none
Cc1ccc(-c2nc3c(c(=O)c4ccccc4n3C)c(=O)n2Cc2ccco2)cc1	GDH-TPI counter 32
CN(C)/C=N/c1nc2nccc(-c3cccs3)n2n1	Mtb FBA inh 188
CCOc1ccc(/C=C(\C#N)C(=O)Nc2ccccn2)cc1	GDH-TPI counter 38
O=C(NCC1CCCO1)C(=O)N/N=C/c1ccc(O)c(Cl)c1 (stereo not given)	GDH-TPI counter 55
Cc1cc(/C=N/NC(=O)c2cccs2)c(C)n1-c1ccccc1	GDH-TPI counter 33
Cn1c(=NC(=O)c2ccco2)sc2ccccc21	GDH-TPI counter 34
COc1cc(C2Nc3ccc4ccccc4c3C3=C2C(=O)CC(C)(C)C3)ccc1OC(C)C(=O)O (stereo not given)	Mtb FBA inh 183
CC[C@H]1C=C[C@@H](C(=O)NS(=O)(=O)c2ccc(C)cc2)N(C(C)=O)C1	none (no result: Mtb FBA inh, MazEF act, GDH-TPI counter, Mtb betalactam)
CCc1cc(=O)oc2c3c(cc(OCC(=O)NCc4ccco4)c12)OC(C)(C)CC3	Mtb FBA inh 154.4 (no result: CCHFV vOTU inh)
CCOC(=O)c1ccc2nc(C(F)(F)F)[nH]c(=O)c2c1	Mtb FBA inh 42
COc1cc(/C=N/NC(=O)c2nnn(-c3nonc3N)c2-c2cccs2)ccc1O	GDH-TPI counter 47
O=C(/C=C/c1ccco1)NC(=S)Nc1ccccc1	GDH-TPI counter 40
Nc1ncnc2c1ncn2[C@@H]1O[C@H](C(=O)N[C@@H](CCc2ccccc2)C(=O)N2CCN(CC(=O)N3CCCC3)CC2)[C@@H](O)[C@H]1O	none (no result: Mtb FBA inh, MazEF act, GDH-TPI counter, Mtb betalactam)
N#Cc1cccc(-n2cc(COC(=O)NCCc3ccccc3)nn2)c1	none (no result: Mtb FBA inh, MazEF act, GDH-TPI counter, Mtb betalactam)
CN1CCc2c(sc3c2c(=O)n(-c2ccccc2)c2nnc(SCc4ccc(F)cc4)n32)C1	none (no result: Mtb betalactam)
CCCCNS(=O)(=O)c1ccc2nc(-c3cccnc3)cc(C(=O)NCCOC)c2c1	GDH-TPI counter 32
COc1ccc2oc3cc(NCCN(C)C)ccc3c(=O)c2c1	Mtb FBA inh active (no result: MazEF act, GDH-TPI counter, Mtb betalactam)
O=S1(=O)c2c(cccc2N2CCC[C@H]2CO)OCCCN1C1CC1	none (no result: Mtb FBA inh, MazEF act, GDH-TPI counter, Mtb betalactam)
Cc1ccc(/C=N/Nc2ccc(C(=O)O)cc2)s1	GDH-TPI counter 48
O=c1cc(C(F)(F)F)[nH]c2ccc(OC(F)(F)F)cc12	none
O=c1ccc(-c2ccccc2)nn1Cc1ccc(F)cc1	Mtb betalactam inconclusive
O=C(N/N=C\c1ccc[nH]1)c1cncc(Br)c1	none
CC1(C)CC(=O)C2=C(C1)c1c(ccc3ccccc13)NC2c1ccc(OCC(=O)O)cc1 (stereo not given)	Mtb FBA inh active
CCOC(=O)C1CCN(C(=O)COC(=O)CNC(=O)c2ccc(OC)cc2)CC1	none
CCN(CC)C(=O)CC[C@H]1CC[C@]2(CCCN(Cc3ccc(OC)cc3)C2)O1	none (no result: Mtb FBA inh, MazEF act, GDH-TPI counter, Mtb betalactam)
NC(N)=NC(=O)c1nc(Cl)c(N)nc1N	Mtb FBA inh 33!, GDH-TPI counter 39!
O=C(COCc1ccncc1)N1CCN(c2ccc(F)cc2Cl)CC1	none (no result: Mtb FBA inh, MazEF act, GDH-TPI counter, Mtb betalactam)
CCCCN1C(=O)/C(=C/C=C2/CC(C)(C)CN2C)SC1=S	MazEF act 118
COc1ccc2oc(=O)c(-c3csc(Nc4cccc(O)c4)n3)cc2c1	MazEF act 133
Cn1c(COc2ccccc2)nnc1SCC(=O)Nc1ccccc1-c1ccccc1	none (no result: Mtb FBA inh, MazEF act, GDH-TPI counter, Mtb betalactam)
O=C(N/N=C\c1ccc(O)c([N+](=O)[O-])c1)c1ccccc1-n1cccc1	GDH-TPI counter 46.5
Cn1c(N)c(C(=O)COC(=O)c2ccc(Br)o2)c(=O)n(C)c1=O	none
O=S(=O)(c1cccs1)N1CN(Cc2cccs2)c2nc3ccccc3nc21	Mtb FBA inh 103
CC(C)OCCCNC(=O)c1c(N)n(Cc2cccs2)c2nc3ccccc3nc12	Mtb FBA inh 34
COC(=O)/C=C1\C(=O)N(c2nc3ccccc3s2)C(=S)N1c1ccc(F)cc1	MazEF act 58
COc1ccc2nc(N3C(=O)CNC3=S)sc2c1	GDH-TPI counter 64.1
COc1cc([N+](=O)[O-])cc(/C=N/NC(=O)c2ccc(C)nc2)c1O	GDH-TPI counter 37
CC(=O)Nc1cccc(-c2nc3ccc(NC(C)=O)cc3s2)c1	Mtb FBA inh active
COc1cc2nc(N3CCN(C(=O)OCc4ccccc4)[C@H](C(=O)NC(C)(C)C)C3)nc(N)c2cc1OC	Mtb FBA inh 89 (no result: Mtb betalactam)
COC(=O)c1nn2c(C(F)(F)F)cc(-c3ccc(Br)o3)nc2c1Br	MazEF act 111
C(=C\c1nnc(-c2cccs2)o1)/c1ccccc1	GDH-TPI counter 51
Cc1ccccc1NC(=O)N(C)[C@H]1C[C@H]2c3[nH]c4c(-c5ccccc5)cccc4c3CCN2C[C@H]1[C@H](C)O	none (no result: Mtb FBA inh, MazEF act, GDH-TPI counter, Mtb betalactam)
CCOC(=O)[C@H]1[C@H]2COc3ccccc3[C@@H]2N2C(=O)CN(Cc3ccc(C)cc3)C(=O)[C@@]12C	MazEF act 542
CC(C)C[C@H]1C(=O)N2CCC[C@H]2[C@]2(O)O[C@](NC(=O)[C@@H]3C=C4c5cccc6[nH]cc(c56)C[C@H]4N(C)C3)(C(C)C)C(=O)N12	none (no result: CCHFV vOTU inh)
COc1cc(/C=N/NC(=O)c2nc(C)cc(C)n2)ccc1O	GDH-TPI counter 37
CCCCNC(=O)C[C@H]1C[C@@]2(C(=O)OC)C(=C[C@H](C3CCCC3)O[C@@H]2C)N(CCc2ccc(OC)c(OC)c2)C1=O	none (no result: Mtb FBA inh, MazEF act, GDH-TPI counter, Mtb betalactam)
CCOC(=O)C1CCN(S(=O)(=O)c2cccc(-c3cn4cccnc4n3)c2)CC1	Mtb FBA inh active
CC(=O)c1ccc(NC(=S)NC(=O)/C=C/c2ccco2)cc1	GDH-TPI counter 51
CCC[C@H](/C=C/C(=O)OC(C)(C)C)Sc1ccc(N)cc1	none (no result: Mtb FBA inh, MazEF act, GDH-TPI counter, Mtb betalactam)
Cn1ccc2c(/C=C/c3ccc(F)cc3)cc3c(c21)C1CCC3C1 (stereo not given)	none (no result: MazEF act, GDH-TPI counter, Mtb betalactam)
CCN(CC)S(=O)(=O)c1cccc(C(=O)Nc2nncs2)c1	none
COc1cc(NS(=O)(=O)c2ccc(NC(=S)Nc3ccccc3)cc2)nc(OC)n1	none
COC(=O)C1CN(Cc2ccc(F)cc2)CCS(=O)(=O)N1Cc1cn(Cc2ccccc2)nn1 (stereo not given)	none (no result: Mtb FBA inh, MazEF act, GDH-TPI counter, Mtb betalactam)
CCOC(=O)C(/C=C(\C#N)C(=O)OCC)=C(/N)N1CCN(c2c(C)cccc2C)CC1	GDH-TPI counter 50
CC1(c2nnnn2Cc2ccccc2)CSCC(=O)N1Cc1cccs1 (stereo not given)	none (no result: Mtb FBA inh, MazEF act, GDH-TPI counter, Mtb betalactam)

Compound activity (PubChem)
